# Data taken from PubChem BioAssay AID2057 (The Scripps Research Institute Molecular Screening Center, 2009).
# Screen size: about 320,000 compounds; about 2,100 (0.66%) were called active.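 How the source made its calls: active means inhibition above the mean inhibition of all tested compounds plus 3 SD, set per campaign (cut at about 40% in these data); inactive means the rest.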 The entries come from a sample that favours actives as a whole.
# Molecular target: Induced myeloid leukemia cell differentiation protein Mcl-1 (Homo sapiens) (UniProt Q07820)
# Sequence (Q07820 whole entry, looked up): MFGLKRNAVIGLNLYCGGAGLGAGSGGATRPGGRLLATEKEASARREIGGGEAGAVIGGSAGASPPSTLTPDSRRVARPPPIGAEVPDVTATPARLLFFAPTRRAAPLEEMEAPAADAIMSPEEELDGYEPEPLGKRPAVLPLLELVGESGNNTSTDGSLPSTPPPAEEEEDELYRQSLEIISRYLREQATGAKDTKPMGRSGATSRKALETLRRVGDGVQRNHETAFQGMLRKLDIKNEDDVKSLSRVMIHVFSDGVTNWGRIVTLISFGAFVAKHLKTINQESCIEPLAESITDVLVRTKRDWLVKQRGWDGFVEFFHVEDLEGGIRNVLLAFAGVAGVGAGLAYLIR
# Assay: inhibitors of MCL1 binding to BIM-BH3, primary screen, biochemical, fluorescence polarization (AID 2057);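 further: 0% = DMSO wells and 100% = unlabeled Bim-BH3 peptide control; higher means more loss of mP so more displacement of Bim peptide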
# Settings: GST-MCL1 / FITC-Bim-BH3 fluorescence polarization; at 10.9 µM; active compounds read high
row,SMILES,inhibition
1,CCCN(C(=O)c1nc2nccc(C)n2n1)c1c(N)n(Cc2ccccc2)c(=O)[nH]c1=O,0.15% (inactive)
2,O=C(NCCC1CCCCN1S(=O)(=O)c1ccc(Cl)cc1)C(=O)NCc1ccco1 (stereo not drawn),9.57% (inactive)
3,NS(=O)(=O)c1ccc(N=Nc2c(O)[nH]c3ccc(Br)cc23)cc1,44.2% (active)
4,CCOC(=O)C(CC)/C(C)=N\NC(=O)c1cccc(C)c1 (stereo not drawn),-4.82% (inactive)
5,COc1cc2c(cc1OC)C(=O)NCC(C)(C)O2,5.06% (inactive)
6,CC(NCc1nc2ccccc2n1C)C12CC3CC(CC(C3)C1)C2 (stereo not drawn),-2.96% (inactive)
7,CN(C)S(=O)(=O)c1ccc(N/C=C(\[N+](=O)[O-])S(=O)(=O)c2ccccc2)cc1,2.14% (inactive)
8,CN1C(=O)/C(=C/c2ccco2)SC1=Nc1cccc(C(=O)O)c1,44.5% (active)
9,CCC(=O)c1ccc(OCC(=O)Nc2ccc(N3CCCCC3)cc2)cc1,0.81% (inactive)
10,CCOc1ccccc1NC(=O)C1CCCN(S(=O)(=O)c2ccccc2)C1 (stereo not drawn),-2.29% (inactive)
11,COCCOC(=O)c1sc(=S)n(CCOC)c1N,105% (active)
12,C=CCn1c(SCc2csc(C)n2)nc2scc(-c3ccc(C)o3)c2c1=O,-8.6% (inactive)
13,CCOC(=O)C(Cc1ccccc1)NC(=O)CCC(=O)c1ccc(OC)cc1 (stereo not drawn),4.46% (inactive)
14,Nc1cc(N)nc(SCC(=O)Nc2cccc(S(=O)(=O)N3CCCCC3)c2)n1,-0.58% (inactive)
15,CC12CCC(C(=O)N(NC(=O)c3ccccc3O)C1=O)C2(C)C (stereo not drawn),42.7% (active)
16,Cc1oc2c(c1C(=O)N1CCOCC1)C(=O)c1ccccc1C2=O,-4.11% (inactive)
17,Cc1cc(C)n(-c2nnc(C)n2NC(=O)c2cccc(Cl)c2)n1,-1.3% (inactive)
18,COC(=O)C1=C(C)Nc2ncnn2C1c1ccco1 (stereo not drawn),9.97% (inactive)
19,CCc1c(-c2ccccc2)nc(N)c(C#N)c1-c1cccs1,11.5% (inactive)
20,Cc1cccc(OCC(=O)NCC(=O)N/N=C/c2ccc(N(C)C)cc2)c1,5.85% (inactive)
21,CC(=O)N1CCN(C(=O)c2cc(-c3ccc(C)o3)nc3ccccc23)CC1,7.28% (inactive)
22,CCOC(=O)C1CCN(C(=O)Nc2ccc(C)c(Cl)c2)CC1,4.72% (inactive)

row,SMILES,inhibition
1,Fc1ccc(CNc2nc3ccccc3n3nnnc23)cc1,60.1% (active)
2,CC1CCCN(C(=O)c2cc(-c3ccco3)nc3ccccc23)C1 (stereo not drawn),7.17% (inactive)
3,Cc1cc(N2CCN(S(=O)(=O)c3ccc(C)c(C)c3)CC2)c2ccccc2n1,-2.07% (inactive)
4,O=C(CCS(=O)(=O)c1ccc(Br)cc1)NCCc1ccc(Cl)cc1,-2.54% (inactive)
5,O=C(NNS(=O)(=O)c1ccccc1)c1cnn(-c2ccc(Cl)cc2)c1C(F)(F)F,6.42% (inactive)
6,O=C(CSc1ccccc1)Nc1cccc(S(=O)(=O)N2CCCCC2)c1,-3.17% (inactive)
7,O=C(C[n+]1cc(Br)cc2ccccc21)c1ccc(F)cc1,63.3% (active)
8,COc1ccc(NC(=O)C2=CC(c3ccc(OC)c(OC)c3)=NS(=O)(=O)N2C)cc1,-1.75% (inactive)
9,COc1ccc(CCn2c(=N)c(C(=O)NCC3CCCO3)cc3c(=O)n4cccc(C)c4nc32)cc1OC (stereo not drawn),2% (inactive)
10,Cc1ccnc(NC(=O)c2ccoc2C)c1,42.1% (active)
11,O=C(NCCSCc1ccccc1)c1ccc(Cl)c(S(=O)(=O)N2CCOCC2)c1,1.14% (inactive)
12,COc1ccccc1NC(=O)CSc1nc2sc3c(c2c(=O)n1-c1ccccc1)CCN(C)C3,-0.79% (inactive)
13,Cc1cccn2c(=O)c3cc(C#N)c(=O)n(CCCN4CCOCC4)c3nc12,23.2% (inactive)
14,CCOC(=O)c1c(NC(=O)/C=C/c2ccco2)sc(C)c1C,-7.18% (inactive)
15,O=C1Nc2ccccc2/C1=C/c1ccnc2ccccc12,4.28% (inactive)
16,COc1ncnc2c1N=C1CC(C)(C)CC(N)=C1S2,191% (active)
17,CC1CCN(C(=O)c2ccc(S(=O)(=O)Cc3cc(F)ccc3F)c([N+](=O)[O-])c2)CC1,6.72% (inactive)
18,Nc1nc(NCC(=O)O)nc(N2CCCCCC2)c1[N+](=O)[O-],1.22% (inactive)
19,COc1ccc(OC)c2[nH]c(=O)c(CCNC(=O)C(=O)c3c[nH]c4ccccc34)cc12,7.82% (inactive)
20,COc1ccc(CNC(=O)c2cc3c(=O)n4ccccc4nc3n(CC3CCCO3)c2=N)cc1 (stereo not drawn),9.61% (inactive)
21,NC(=O)C1=C[C@@H](c2ccc3c(c2)OCO3)C[C@@H](OCCCCO)O1,12.6% (inactive)
22,Cc1cc(/C=C2\SC(=O)N(C)C2=O)c(C)n1-c1cccc(C(=O)O)c1,10.5% (inactive)

row,SMILES,inhibition
1,COCCCNC(=O)CNC(=S)N(Cc1cc(OC)c(OC)c(OC)c1)C1CCCC1,-4.92% (inactive)
2,COc1ccc(N2CC(C(=O)NCCN3C(=O)S/C(=C\c4cccnc4)C3=O)CC2=O)c(OC)c1 (stereo not drawn),166% (active)
3,C=CCOC(=O)C1=C(C)N=C2SCCC(=O)N2C1/C=C/c1ccccc1OC (stereo not drawn),-0.33% (inactive)
4,Cc1ccnc(NC(=O)CNC(=O)c2ccccc2)c1,6.08% (inactive)
5,Cc1cc(-c2nnc(SCC(=O)Nc3ccc(S(N)(=O)=O)cc3)n2N)n[nH]1,-7.81% (inactive)
6,C#CCOCCOCCOCCNc1nc(N2CCN(C(=O)CCCCCCCCCCNC(=O)[C@H](CCCCN)n3cc(C)nn3)CC2)nc(N2CCN(C(=O)CCCCCCCCCCNC(=O)[C@H](CO)n3cc(CCCSC)nn3)CC2)n1,14.4% (inactive)
7,CC(=O)c1ccc(NC(=O)CCc2nnc3ccc(NCc4ccco4)nn23)cc1,2.1% (inactive)
8,Cc1ccc(S(=O)(=O)C(C#N)c2nc3ccccc3nc2N2CCCC2)cc1C (stereo not drawn),75.8% (active)
9,COCCNC(=O)Nc1ccc2nc(-c3ccco3)c(-c3ccco3)nc2c1,131% (active)
10,Cn1c(Nc2ccccc2)cc(=O)n(C)c1=O,-3.95% (inactive)
11,O=c1[nH]c(N2CCOCC2)nc2ccccc12,2.38% (inactive)
12,COc1cc2c(cc1OC)C(C)N(S(=O)(=O)c1cnc(Cl)c(Cl)c1)CC2 (stereo not drawn),0.66% (inactive)
13,COc1ccc(SCCN2CCN(CC(C)C)CCC2=O)cc1,-4.27% (inactive)
14,Cc1c(NC(=O)C(C)OC(=O)c2c3c(nc4ccccc24)CCC(C)C3)c(=O)n(-c2ccccc2)n1C (stereo not drawn),-4.73% (inactive)
15,Cc1ccc(C2Nc3cccc4cccc(c34)N2)cc1,53.9% (active)
16,CC(C)COC(=O)C1C2C=CC3(CN(C(C)c4ccc(Br)cc4)C(=O)C13)O2 (stereo not drawn),-1.26% (inactive)
17,CC1(C)CCc2nc(SCc3ccccc3)c(C#N)cc2C1,-2.93% (inactive)
18,COC(=O)c1sccc1NC(=S)Nc1ccc(C)cc1,13.5% (inactive)
19,CC1=NN(C(C)C)C(=O)C1,-2.13% (inactive)
20,CC[C@]1(O)C[C@@H]2CN(CCc3c([nH]c4ccccc34)[C@@](C(=O)OC)(c3cc4c(cc3OC)N(C)[C@H]3[C@@](O)(C(=O)OC)[C@H](OC(C)=O)[C@]5(CC)C=CCN6CC[C@]43[C@@H]65)C2)C1,119% (active)
21,CCC(C)CN1CCC(CO)(Cc2ccccc2Cl)CC1 (stereo not drawn),0.34% (inactive)
22,CSCCC(NC(=O)c1ccc(Cl)cc1Cl)C(=O)NNC(=O)c1csc(N2CCOCC2)n1 (stereo not drawn),12.3% (inactive)

row,SMILES,inhibition
1,O=C(NC1CCCCC1)N1CCc2[nH]c3ccccc3c2C1,7.44% (inactive)
2,COc1ccc(C2CC(c3ccc(C)cc3)Nc3nc(N)nn32)cc1 (stereo not drawn),-0.86% (inactive)
3,CC(=O)c1ccc(-c2ccc(Cn3c(C)nc4cc(N)c(C)nc43)cc2)cc1,8.3% (inactive)
4,O=c1[nH]c(-c2ccccc2)c(-c2ccccc2)[nH]1,1.68% (inactive)
5,O=C(COC(=O)/C=C/c1ccc(OC(F)F)cc1)NC1CCCCC1,-2.99% (inactive)
6,Cc1ccc(C2C(C#N)C(C#N)N3CCCN23)cc1 (stereo not drawn),-13.7% (inactive)
7,O=C(c1ccc(F)c(S(=O)(=O)N2CCOCC2)c1)N(CCc1ccccc1)Cc1ccccc1,32.4% (inactive)
8,CCCC1NC(=O)NC(C)=C1C(=O)OCC (stereo not drawn),-0.76% (inactive)
9,CCOC(=O)CNc1nc2ccccc2n2c(C)nnc12,6.27% (inactive)
10,Cc1nc(-c2ccc(F)cc2)c(CC(=O)N2CCN(S(=O)(=O)c3ccc(F)cc3)CC2)s1,-0.35% (inactive)
11,CC(=O)Nc1ccc(S(=O)(=O)N2CCC(C(=O)NC3CC3)CC2)cc1,-6.89% (inactive)
12,Cc1cc2oc3ccc(NCCC4CCCN4C)cc3c(=O)c2cc1C (stereo not drawn),41.8% (active)
13,COCCn1c(N)c(NCc2ccccc2)c(=O)[nH]c1=O,73.5% (active)
14,COC(=O)CCCCCN1C(=O)NC(c2ccc(-c3ccccc3)cc2)C(C(=O)OCc2ccccc2)=C1C (stereo not drawn),6.48% (inactive)
15,O=C(COC(=O)c1n[nH]c2ccccc12)NCc1ccccc1,-0.26% (inactive)
16,COC(=O)C1CCN(C(=O)c2cc(=O)[nH]c3ccccc23)CC1,-5.36% (inactive)
17,Cc1ccc(C(=O)COC(=O)CCCC(=O)NC2CCCCC2)cc1[N+](=O)[O-],-0.81% (inactive)
18,COC(=O)c1c(NC(=O)c2ccc(S(=O)(=O)N3CCOCC3)cc2)sc2c1CCN(C(C)C)C2,-0.44% (inactive)
19,CCCCn1c(N)c(N(CCOC)C(=O)c2sc3ccccc3c2Cl)c(=O)[nH]c1=O,-3.09% (inactive)
20,Cc1cc(OCc2cc(C(=O)NCc3cc(C(C)C)no3)no2)cc(C)c1Cl,6.88% (inactive)
21,C=CCc1cccc(/C=N/NC(=O)COc2ccc(-n3cnnn3)cc2)c1O,11.2% (inactive)
22,COc1ccc(Cl)cc1NC(=O)CCS(=O)(=O)c1ccc(Br)cc1,42.9% (active)
